Our source for the growth values is PubChem BioAssay (NCI).

Among the test systems are HCT-15 colon; HT29 colon; SNB-75 CNS; SNB-19 CNS; U251 CNS; PC-3 prostate; SK-MEL-5 melanoma; UACC-62 melanoma; LOX IMVI melanoma; SK-MEL-28 melanoma; SK-MEL-2 melanoma; EKVX NSCLC; SN12C renal; UO-31 renal; TK-10 renal; ACHN renal; CAKI-1 renal; A498 renal; CCRF-CEM leukemia; MOLT-4 leukemia.
Experiment in all cases: NCI-60 one-dose screen, 48 h (100 = growth as untreated, 0 = no growth, -100 = all killed)
Common to all, as to settings: 10 µM unless noted

Compounds without any hit were thinned out: in the full panel of roughly 83,000, 20% have a hit.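 Plates (96-well) were seeded with cells, treated with compound at one concentration, and incubated for 48 hours before percent growth was determined.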 Values without a mark were called inactive. Calls of active or inactive are those of the source. The calls were made as follows: active = growth percent below 10; inactive = the rest.

On to `C=CCc1c(O)c(C(=O)/C=C/c2ccccc2)c(OC)c2ccoc12`, for which the growth is 39.6% with HCT-15 colon; 27.9% in the assay with HT29 colon; 72.9% in the assay on SNB-75 CNS; 46.6% in the assay with SNB-19 CNS; 26.8% in the assay on U251 CNS; 33.9% in the assay on PC-3 prostate. Besides, the growth is 33.3% in the assay on SK-MEL-5 melanoma; 41.3% in the assay on UACC-62 melanoma; 35.2% in the assay with LOX IMVI melanoma; 64.6% with SK-MEL-28 melanoma; 11.5% with SK-MEL-2 melanoma; 64.6% in the assay on EKVX NSCLC. Besides, the growth with SN12C renal was 57%; with UO-31 renal it was 50.9%; with TK-10 renal, 38.8%; in the assay with ACHN renal, 51.7%; with CAKI-1 renal it was 13.1%; in the assay with A498 renal, -10.9% (active). Also, the growth in the assay with CCRF-CEM leukemia is 21.3%; in the assay with MOLT-4 leukemia it was 15.3%.

With `COc1cc2cc(NCc3cccc(Cl)c3)nc(C)c2cc1OC`, the growth was 48.2% in the assay with HCT-15 colon; 3.17% (active) with HT29 colon; 65.9% in the assay with SNB-75 CNS; 48.8% in the assay on SNB-19 CNS; 31.1% in the assay on U251 CNS; 50.1% in the assay with PC-3 prostate. For the same compound, the growth is 43.4% with SK-MEL-5 melanoma; 14.4% with UACC-62 melanoma; 0.852% (active) in the assay on LOX IMVI melanoma; 33.3% in the assay on SK-MEL-28 melanoma; 38.6% in the assay on SK-MEL-2 melanoma; 60% with EKVX NSCLC. In addition, the growth in the assay on SN12C renal was 44.6%; in the assay with UO-31 renal, 36%; in the assay on TK-10 renal, 45.9%; in the assay with ACHN renal, 43.5%; with CAKI-1 renal, 52%; in the assay with A498 renal, 7.63% (active). The growth was 27.5% in the assay on CCRF-CEM leukemia and 30.4% with MOLT-4 leukemia.

For `COc1ccc(C(=O)c2cc3c(N)c(C(=O)Nc4ccc(C)cc4)sc3nc2C)cc1`, the growth in the assay on HCT-15 colon is 11.5%; with HT29 colon, 9.18% (active); in the assay on SNB-75 CNS, -2.41% (active); in the assay with SNB-19 CNS, 28.9%; in the assay on U251 CNS, 19.2%; with PC-3 prostate, 25.1%. Besides, the growth with SK-MEL-5 melanoma was 6.93% (active); in the assay on UACC-62 melanoma, 30.6%; with LOX IMVI melanoma it was 39.2%; in the assay with SK-MEL-28 melanoma, 54%; in the assay with SK-MEL-2 melanoma it was 56.1%; with EKVX NSCLC, 40.8%. Besides, the growth in the assay with SN12C renal is 37.2%; with UO-31 renal, 41.2%; in the assay on TK-10 renal it was 61.3%; with ACHN renal, 46.8%; in the assay on CAKI-1 renal, 28%; in the assay on A498 renal it was 14%. In addition, the results for the growth in the assay with CCRF-CEM leukemia and in the assay with MOLT-4 leukemia were 15.7% and 20.5%, respectively.

Turning to `O=C(/C=C/c1cccc(Cl)c1)c1ccc(Nc2nc(Nc3ccc(F)cc3)nc(Nc3ccc(Cl)cc3)n2)cc1`, the growth in the assay on HCT-15 colon was 101%; with HT29 colon, 108%; in the assay on SNB-75 CNS it was 95.7%; in the assay on SNB-19 CNS it was 118%; with U251 CNS, 112%; in the assay with PC-3 prostate it was 98.8%. Also, the growth was 90.7% with SK-MEL-5 melanoma; 108% in the assay on UACC-62 melanoma; 104% in the assay with LOX IMVI melanoma; 112% in the assay with SK-MEL-28 melanoma; 72.2% in the assay on SK-MEL-2 melanoma; 139% in the assay with EKVX NSCLC. Moreover, the growth is 136% with SN12C renal; 94.6% in the assay with UO-31 renal; 127% with TK-10 renal; 116% in the assay with ACHN renal; 112% with CAKI-1 renal; 124% in the assay on A498 renal. Besides, the growth in the assay with MOLT-4 leukemia is 94%.

With `C=C1CC[C@@H]2[C@](C)(COC(C)=O)[C@H](OC(C)=O)CC[C@@]2(C)[C@@H]1CC(Nc1ccc(S(=O)(=O)Nc2ncccn2)cc1)C1=CCOC1=O` (some centres undefined), the growth was -51.4% (active) in the assay with HCT-15 colon; -48.6% (active) with HT29 colon; 25.6% in the assay on SNB-75 CNS; 36.7% in the assay on SNB-19 CNS; -19% (active) in the assay with U251 CNS; 15.1% in the assay with PC-3 prostate. The growth in the assay on SK-MEL-5 melanoma was 24.1%; in the assay with UACC-62 melanoma it was 3.93% (active); in the assay with LOX IMVI melanoma, -79.8% (active); in the assay with SK-MEL-28 melanoma, -17.7% (active); with SK-MEL-2 melanoma it was 41.9%; in the assay with EKVX NSCLC it was 68.3%. Besides, the growth in the assay with SN12C renal is 7.64% (active); in the assay on UO-31 renal, -17.9% (active); in the assay on TK-10 renal it was 35.1%; with ACHN renal, -56.1% (active); in the assay with CAKI-1 renal, 50.2%; in the assay with A498 renal it was 79%. In addition, the values for the growth with CCRF-CEM leukemia and in the assay with MOLT-4 leukemia were -26.3% (active) and -8.69% (active), respectively.

As to `CC(C)Cn1cnc2c(=O)[nH]c(N)nc21`, the growth was 106% with HCT-15 colon; 79.2% in the assay on HT29 colon; 84.4% in the assay on SNB-75 CNS; 100% in the assay with SNB-19 CNS; 94.8% in the assay on U251 CNS; 92.8% in the assay on PC-3 prostate. The growth with SK-MEL-5 melanoma is 98.9%; in the assay on UACC-62 melanoma, 103%; in the assay on LOX IMVI melanoma it was 97.8%; with SK-MEL-28 melanoma it was 115%; in the assay on SK-MEL-2 melanoma, 87.9%; in the assay with EKVX NSCLC it was 101%. The growth was 98.9% in the assay on SN12C renal; 94.4% in the assay with UO-31 renal; 88.6% with TK-10 renal; 106% in the assay with ACHN renal; 95.4% with CAKI-1 renal; 94.1% with A498 renal. Moreover, the growth was 107% in the assay on CCRF-CEM leukemia and 92.4% with MOLT-4 leukemia.

On to `CCN1C(=O)N(CC)C2C1NN=c1s/c(=C\c3ccccc3F)c(=O)n12` (centres undefined), for which the growth in the assay with HCT-15 colon was 8.45% (active); in the assay on HT29 colon, 1.76% (active); in the assay on SNB-75 CNS it was 10.8%; in the assay with SNB-19 CNS, 31%; in the assay with U251 CNS it was 1.71% (active); in the assay on PC-3 prostate it was 25.1%. Further, the growth was -21.1% (active) in the assay with SK-MEL-5 melanoma; 34.4% in the assay with UACC-62 melanoma; 15.8% with LOX IMVI melanoma; 61.2% with SK-MEL-28 melanoma; 37.2% with SK-MEL-2 melanoma; 53% in the assay with EKVX NSCLC. Further, the growth in the assay with SN12C renal was 23.9%; in the assay on UO-31 renal it was 40.4%; in the assay with TK-10 renal, 70.3%; in the assay on ACHN renal it was 27.5%; in the assay on CAKI-1 renal, 17.4%; in the assay on A498 renal it was 3.4% (active). The growth in the assay with CCRF-CEM leukemia was 8.85% (active); in the assay with MOLT-4 leukemia, 10.2%.

As to `COc1ccc(\C=N/N=C(N)/C(N)=N\N=C/c2ccc(OC)cc2)cc1`, the growth in the assay with HCT-15 colon is 104%; in the assay on HT29 colon, 102%; in the assay with SNB-75 CNS it was 86.8%; in the assay on SNB-19 CNS it was 112%; with U251 CNS it was 107%; in the assay with PC-3 prostate it was 101%. Besides, the growth with SK-MEL-5 melanoma was 105%; in the assay on UACC-62 melanoma it was 104%; in the assay on LOX IMVI melanoma, 99.1%; with SK-MEL-28 melanoma, 125%; with SK-MEL-2 melanoma, 95.5%; in the assay with EKVX NSCLC it was 95.6%. Besides, the growth in the assay on SN12C renal is 111%; in the assay with UO-31 renal, 89.1%; with TK-10 renal it was 101%; in the assay on ACHN renal, 100%; in the assay on CAKI-1 renal, 89.8%; in the assay with A498 renal, 96.3%. Also, the growth with CCRF-CEM leukemia is -48.3% (active); in the assay on MOLT-4 leukemia, 109%.
